Test [1] can be described thus: qHTS of pediatric cancer cell lines to identify multiple opportunities for drug repurposing: Primary screen for A673 cells (AID 1347092). Further: nearly all actives have a fitted effect of over 45% in size. Further: potency means the concentration at half of the fitted maximal effect. Put shortly: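 Titration-based qHTS on A673 cells: MIPE compounds spanned 11 points (0.78 nM to 46 µM final), NPC compounds 8 points (0.59 nM to 46 µM final). Viability after 48 h was measured by ATP luminescence.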
A general note: qHTS replaces the single test concentration by a dilution series.

Test [2] in a line: qHTS of pediatric cancer cell lines to identify multiple opportunities for drug repurposing: Primary screen for SK-N-MC cells (AID 1347093). Further: potency means the concentration at half of the fitted maximal effect. In a few lines: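 Metabolically active cells were quantified by ATP-dependent luminescence (CellTiter-Glo, 15 min at room temperature) following 48 h treatment. Cells had been plated at 500-1,000 per well and settled for 5 h beforehand.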

Test [3] can be described thus: qHTS of pediatric cancer cell lines to identify multiple opportunities for drug repurposing: Primary screen for BT-37 cells (AID 1347094). Further: potency means the concentration at half of the fitted maximal effect. Put shortly: (§1)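 Primary screen of approved and investigational compounds on cells in growth media at 37 degrees C, 5% CO2. MIPE set at 11-point and NPC set at 8-point dilutions; viability scored by ATP-based luminescence at 48 hours.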

Test [4] is described as follows: qHTS of pediatric cancer cell lines to identify multiple opportunities for drug repurposing: Primary screen for NB-EBc1 cells (AID 1347095). In a few lines: as §1
A short description of test [5]: qHTS of pediatric cancer cell lines to identify multiple opportunities for drug repurposing: Primary screen for SK-N-SH cells (AID 1347098). Further: nearly all actives have a fitted effect of over 65% in size. Further: potency means the concentration at half of the fitted maximal effect. Put shortly:
(§2)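 Cells (500-1,000/well) rested 5 h, then received compounds for 48 h; metabolically active cells were measured by CellTiter-Glo luminescence. Final concentrations spanned up to 46 µM (MIPE, 11-point) or 0.59 nM-46 µM (NPC, 8-point) in primary screens, 11-point in follow-ups.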

A short description of test [6]: qHTS of pediatric cancer cell lines to identify multiple opportunities for drug repurposing: Primary screen for NB1643 cells (AID 1347099). Further: nearly all actives have a fitted effect of over 50% in size. Further: potency means the concentration at half of the fitted maximal effect. Put shortly:
as §1

Test [7] can be described thus: qHTS of pediatric cancer cell lines to identify multiple opportunities for drug repurposing: Primary screen for LAN-5 cells (AID 1347100). In a few lines: (§3)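 Cells (500-1,000/well) in growth media were settled 5 h at 37 degrees C, then given compounds for 48 h. Viability was read as CellTiter-Glo luminescence. Primary runs used MIPE at 11 points (0.78 nM-46 µM) and NPC at 8 points (0.59 nM-46 µM); follow-ups used 11 points.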

A short description of test [8]: qHTS of pediatric cancer cell lines to identify multiple opportunities for drug repurposing: Primary screen for BT-12 cells (AID 1347101). Further: nearly all actives have a fitted effect of over 25% in size. Further: potency means the concentration at half of the fitted maximal effect. Put shortly: as §2
Test [9] in a line: qHTS of pediatric cancer cell lines to identify multiple opportunities for drug repurposing: Primary screen for Saos-2 cells (AID 1347097). Further: nearly all actives have a fitted effect of over 40% in size. Further: potency means the concentration at half of the fitted maximal effect. In a few lines:
as §1

Test [10] in a line: qHTS of pediatric cancer cell lines to identify multiple opportunities for drug repurposing: Primary screen for U-2 OS cells (AID 1347096). Further: nearly all actives have a fitted effect of over 50% in size. In a few lines: as §3

Results filed as inconclusive are left out. Activity calls are given as the source filed them. The call rests on the fitted dose curve; in most records, active means well fitted curve in the direction sought with a large enough effect; inconclusive means small, poorly fitted or top-dose-only effect, or another doubt; inactive means no such curve, though single readings can be large; an effect the other way counts as inactive or inconclusive.

For the compound `CC(=O)NC(Cc1ccccc1)C(=O)O` (stereo not given), the Potency result in test [1], in [2], in test [3], in test [4], in test [5] and in test [6] was “inactive” each time. The Potency entry in test [7] and in test [8] was “inactive” in each case.

On to `N[C@H](C(=O)O)c1ccc(O)cc1`, for which the Potency entry in test [1], in [2], in test [3], in test [4], in test [9] and in [5] was “inactive” in each case. The Potency entry in test [6], in test [7] and in test [8] was “inactive” in each case.

With `COc1cc(C(=O)N2CCOCC2)cc(OC)c1OC`, the Potency entry in [1], in test [2], in test [3], in test [4], in test [5] and in [6] was “inactive” throughout. In addition, the Potency entry in test [7] and in test [8] was “inactive” each time.

For `NC(=O)c1ncn([C@@H]2O[C@H](CO)[C@@H](O)[C@H]2O)n1`, the Potency result in [1], in [2], in [3], in test [9], in test [5] and in [6] was “inactive” in each case. Moreover, the Potency entry in test [7] and in [8] was “inactive” each time.

For the compound `O=S(=O)(O)NC1CCCCC1`, the Potency result in test [1], in test [2], in test [3], in [4], in test [9] and in test [5] was “inactive” throughout. In addition, the Potency result in [6], in test [7] and in [8] was “inactive” in each case.

`Oc1cccc(O)c1`: the Potency entry in [1], in test [2], in [3], in [4], in [9] and in [5] was “inactive” in each case. Further, the Potency entry in test [6], in test [7] and in test [8] was “inactive” in each case.

`N[C@H]1C(O)O[C@H](CO)[C@@H](O)[C@@H]1O` (stereo not given in full): the Potency result in [1], in [2], in [3], in [4], in [9] and in test [5] was “inactive” in each case. Moreover, the Potency entry in test [6], in test [7] and in test [8] was “inactive” each time.

In the case of `O=C(Oc1ccccc1C(=O)O)c1ccccc1O`, the Potency entry in [1], in [2], in [3], in [4], in [9] and in test [5] was “inactive” each time. Further, the Potency result in test [6], in test [7] and in test [8] was “inactive” in each case.

Regarding `O=C1c2c(O)cccc2Cc2cccc(O)c21`, the Potency result in test [1], in test [2], in test [4], in test [10], in [9] and in test [5] was “inactive” throughout. In addition, the Potency entry in test [6], in test [7] and in test [8] was “inactive” throughout.

Regarding `CNC(=O)Oc1ccc2c(c1)[C@]1(C)CCN(C)[C@@H]1N2C`, the Potency result in [1], in [2], in test [3], in [4], in test [5] and in [6] was “inactive” throughout. Further, the Potency result in test [7] and in test [8] was “inactive” each time.

For the compound `CC[N+](CC)(CC)CCOc1ccc(/C=C/c2ccccc2)cc1`, the Potency was 2.66 µM (active) in [1]; 5.96 µM (active) in test [2]; 15.5 µM (active) in test [3]; 23.7 µM (active) in test [9]; 13.3 µM (active) in [6]; 3.47 µM (active) in [8]. Moreover, the Potency result in test [10] is “inactive”.

In the case of `c1ccc(CN(CC2=NCCN2)c2ccccc2)cc1`, the Potency result in [1], in test [2], in test [4], in test [10], in test [9] and in test [5] was “inactive” each time. Also, the Potency result in test [6], in test [7] and in test [8] was “inactive” each time.

`COc1ccc2cc1Oc1ccc(cc1)C[C@H]1c3c(cc4c(c3Oc3cc5c(cc3OC)CCN(C)[C@@H]5C2)OCO4)CCN1C`: the Potency was 13.3 µM (active) in test [1]; 15 µM (active) in [2]; 17.4 µM (active) in test [3]; 12.2 µM (active) in test [5]; 24.6 µM (active) in [8]. Moreover, the Potency entry in test [6] is “inactive”.

For the compound `CS(=O)(=O)c1ccc([C@@H](O)[C@@H](CF)NC(=O)C(Cl)Cl)cc1`, the Potency entry in test [1], in test [2], in [3], in test [4], in test [5] and in test [6] was “inactive” in each case. The Potency entry in test [7] was “inactive”.

With `CC(C)(C)NCC(O)COc1ccc(NC(=O)NC2CCCCC2)cc1` (stereo not given), the Potency result in test [1], in test [2], in [4], in test [5], in test [6] and in [7] was “inactive” each time. Moreover, the Potency result in [8] is “inactive”.

For `Cc1cc2nc3c(=O)[nH]c(=O)nc-3n(C[C@H](O)[C@H](O)[C@H](O)CO)c2cc1C`, the Potency entry in test [1], in [2], in [4], in [10], in [9] and in test [5] was “inactive” throughout. Also, the Potency entry in test [6], in [7] and in [8] was “inactive” each time.

Consider `COc1ccc2[nH]c(S(=O)Cc3ncc(C)c(OC)c3C)nc2n1` (stereo not given), for which the Potency entry in test [1], in test [2], in [4], in test [10], in test [9] and in test [5] was “inactive” each time. Moreover, the Potency entry in [6], in test [7] and in test [8] was “inactive” throughout.

The record behind these values is PubChem BioAssay (NCATS).
